For 54 compounds, % elongation and z-score results are on record in PubChem BioAssay AID588519 (ICCB-Longwood Screening Facility, Harvard Medical School, 2011).

The campaign covered roughly 150,000 compounds. About 1,000 (0.67%) were called active. No stated cut-off is given here; in the data, active means % elongation below about 90%; inactive means the rest, inconclusive results apart. Many of the other results were omitted from the sample, so actives are more common in it than they were.

This assay deals with Genome polyprotein (Poliovirus type 1 (strain Mahoney)) (UniProt P03300). The assay is described as follows: inhibitors of poliovirus polymerase RNA elongation – biochemical, fluorescence polarization, total intensity, primary screen (AID 588519). On z-score: compound at 16.7 µg/mL. The settings on record: stronger effect = lower value; for % elongation: compound at 16.7 µg/mL; for z-score: measured here: FP z-score.

[1] abbreviates: measured here: total intensity read-out.

Sequence of Genome polyprotein (Poliovirus type 1 (strain Mahoney)) (P03300 1749-2209 limits assumed): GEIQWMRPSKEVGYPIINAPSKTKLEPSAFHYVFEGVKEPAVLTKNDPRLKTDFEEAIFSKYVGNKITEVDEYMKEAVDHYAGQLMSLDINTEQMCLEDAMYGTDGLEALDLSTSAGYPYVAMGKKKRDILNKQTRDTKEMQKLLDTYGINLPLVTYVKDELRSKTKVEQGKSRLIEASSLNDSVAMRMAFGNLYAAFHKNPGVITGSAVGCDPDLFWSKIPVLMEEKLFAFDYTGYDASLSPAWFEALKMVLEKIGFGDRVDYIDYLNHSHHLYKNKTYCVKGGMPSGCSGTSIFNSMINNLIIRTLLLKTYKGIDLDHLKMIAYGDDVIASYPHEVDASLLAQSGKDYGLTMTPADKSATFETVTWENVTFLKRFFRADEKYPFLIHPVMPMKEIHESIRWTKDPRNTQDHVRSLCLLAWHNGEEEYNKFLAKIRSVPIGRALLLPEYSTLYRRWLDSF

As for `CCOC(=O)C(N)Cc1c[nH]c2ccccc12` (configuration not stated), the % elongation is 100% (inactive) and the z-score came out at -0.3. Also, the % elongation under setting [1] came out at 101%.
Regarding `O=C1CCC(=O)N1C(c1ccccc1)c1ccccc1`, the % elongation is 104% (inactive) and the z-score is 0.6. Moreover, under setting [1], the % elongation came to 103%.
Take `COC(=O)c1cc(-c2cccs2)nc2ccccc12`: the % elongation is 101% (inactive) and the z-score was -0.1. Besides, the % elongation under setting [1] was 101%.
For `Cc1cc(N2CCNCC2)nc(C)n1`, in that order: 102% (inactive), 0.1 and 102%.
As to `COc1ccc(C(C#N)OC(C)=O)c(OCc2ccccc2)c1OC` (configuration not stated), the % elongation was 105% (inactive) and the z-score is 0.2. Besides, under setting [1], the % elongation amounted to 102%.
For `Cc1c(C(=O)NC(C)CCc2ccccc2)oc2c1C(=O)CCC2` (configuration not stated) the same measures were 102% (inactive), 0 and 102%.
For the compound `CC(c1ccccc1)n1c(N)c(C#N)c2nc3ccccc3nc21` (configuration not stated), the % elongation is 97% (inactive) and the z-score is -1.4. Further, the % elongation under setting [1] is 106%.
For `NC(=O)C1CCN(C(=S)Nc2ccccc2)CC1`, in that order: 103% (inactive), 1.1 and 103%.
For `OC(c1nc2ccccc2[nH]1)C(O)C(O)C(O)c1nc2ccccc2[nH]1` (configuration not stated) the same measures were 99% (inactive), -0.6 and 104%.
For `CCOc1ccc(NC(=O)c2c(NC(=O)Cc3ccccc3)sc3c2CCCCC3)cc1`, in that order: 75% (active), -5 and 78%.
As to `O=C(/C=C/c1c(Cl)nc2sccn12)NCc1ccc2c(c1)OCO2`, the % elongation was 97% (inactive) and the z-score came out at -0.6. Moreover, under setting [1], the % elongation came to 102%.
For `Cc1ccc2nc(C)c3c(c2c1)N(c1ccccc1)CC3` the same measures were 89% (active), -2.3 and 89%.
For `O=c1[nH]c(CN2CCCC2c2ccc3c(c2)OCCO3)nc2cc(Cl)ccc12` (configuration not stated) the same measures were 102% (inactive), 0 and 104%.
For `CC(C)(C)c1ccc(C(=O)NCCn2c(N)c(C#N)c3nc4ccccc4nc32)cc1`, in that order: 107% (inactive), 0.5 and 112%.
As for `COC1CC(O[C@@H]2[C@H](C)[C@H](OC3OC(C)CC(N(C)C)C3OC(C)=O)[C@H](C)CC3(CO3)C(=O)[C@@H](C)C(OC(C)=O)[C@H](C)[C@H](C)OC(=O)[C@@H]2C)OC(C)C1OC(C)=O` (some centres not stated), the % elongation was 100% (inactive) and the z-score turned out to be 0.2. Further, the % elongation under setting [1] came to 103%.
For `COc1nc(NCCO)nc(Nc2ccc(I)cc2C)n1` the same measures were 99% (inactive), -1.2 and 94%.
On to `CCc1ccccc1N1CC(c2nc3ccccc3n2CCCCOc2ccccc2)CC1=O` (configuration not stated), for which the % elongation is 63% (active) and the z-score is -7.7. Also, the % elongation under setting [1] stood at 68%.
For `CNC(=O)C1Cc2cc(S(=O)(=O)N3CCCC3)ccc2N1C(C)=O` (configuration not stated) the same measures were 99% (inactive), -1.3 and 103%.
For `O=C(Nc1cccc(Cl)c1)N1CCC(n2nnc3cc(F)ccc32)CC1` the same measures were 102% (inactive), 0.2 and 100%.
`C=CCn1c(SCC#N)nc2c(c1=O)C1(CCCCC1)Cc1ccccc1-2`: the % elongation is 102% (inactive) and the z-score is 0.1. For the same compound, the % elongation under setting [1] was 103%.
For `CCOc1ccccc1N(CC(=O)NC)S(C)(=O)=O`, in that order: 102% (inactive), 0.4 and 103%.
For `O=C1S/C(=C/c2cc3c(cc2Cl)OCO3)C(=O)N1c1ccccc1` the same measures were 100% (inactive), -0.4 and 103%.
For `COc1cccc(NC(=O)CN(C)CC(=O)Nc2ccc3c(c2)CCC3)c1` the same measures were 100% (inactive), -0.4 and 101%.
For the compound `Nc1[nH]c(=S)sc1C(=O)Nc1nccs1`, the % elongation was 70% (active) and the z-score was -3.3. Under setting [1], the % elongation came out at 75%.
For `O=C(O)/C(=C/C(=O)c1ccccc1)Nc1ccc(OC(F)(F)F)cc1` the same measures were 103% (inactive), 0 and 111%.
For `COc1ccc(OC)c(C(=O)c2ccc(C(=O)O)cc2)c1`, in that order: 102% (inactive), 0.4 and 100%.
For the compound `COC(=O)c1cc(N2CCNCC2)nc2ccccc12`, the % elongation was 88% (active) and the z-score was -1.4. In addition, the % elongation under setting [1] was determined as 88%.
For `Cc1ccc2nc(Nc3ccccc3)cc(C)c2c1` the same measures were 110% (inactive), 0.8 and 111%.
As to `COc1ccc(Cl)cc1N(C)C(=O)c1cc2c(=O)oc3ccc(C)cc3c2s1`, the % elongation was 107% (inactive) and the z-score was determined as 0.4. The % elongation under setting [1] came to 113%.
For `O=C1C(Nc2ccc(O)cc2)=C(n2nnc3ccccc32)C(=O)c2ccccc21`, in that order: 79% (active), -2.2 and 79%.
For the compound `CC(=O)Nc1ccccc1NC(=O)CN(C)S(=O)(=O)c1ccccc1`, the % elongation was 100% (inactive) and the z-score was 0. Further, the % elongation under setting [1] came out at 103%.
For the compound `CC(NC(=O)Nc1cccnc1)N1C(=O)C2C3C=CC(C3)C2C1=O` (configuration not stated), the % elongation is 100% (inactive) and the z-score is -0.4. For the same compound, the % elongation under setting [1] stood at 103%.
For `CN(C)C(=O)CCSc1nc2cc(Cl)ccc2o1` the same measures were 103% (inactive), 0.3 and 102%.
For `Cc1cc(Nc2ccc(Cl)cc2)c2ccccc2n1` the same measures were 92% (inactive), -1 and 93%.
For `Cc1cc(Sc2nnc(C)s2)c2ccccc2n1` the same measures were 86% (active), -1.5 and 83%.
Regarding `COc1ccccc1Cn1cccc1C1=NC(C(C)C)CO1` (configuration not stated), the % elongation is 101% (inactive) and the z-score worked out at 0.2. Under setting [1], the % elongation stood at 103%.
For `CC[N+](CC)=c1scc(-c2ccc(Cl)cc2)s1`, in that order: 102% (inactive), -0.2 and 110%.
For `COc1cc(NC(=O)CN2CCN(S(=O)(=O)c3ccc(Br)cc3)CC2)cc(OC)c1`, in that order: 114% (inactive), 1.5 and 102%.
As for `NS(=O)(=O)c1ccc(N=Cc2c(O)n(Cc3ccc4c(c3)OCO4)c(=O)c3ccccc23)cc1`, the % elongation is 100% (inactive) and the z-score was determined as 0. Under setting [1], the % elongation is 105%.
For `N#CC1=C2Sc3ccccc3N2CC1=O` the same measures were 97% (inactive), -1 and 165%.
For `O=C1Cc2ccccc2C(=O)N1Cc1ccccn1`, in that order: 85% (active), -1.9 and 83%.
For `O=C(CCC(=O)c1ccccc1)c1ccccc1` the same measures were 100% (inactive), 0.1 and 102%.
Consider `CC(C)(C)CNC(=S)NN`, for which the % elongation was 98% (inactive) and the z-score came out at -0.9. In addition, the % elongation under setting [1] turned out to be 101%.
For `CCOC(=O)c1c(C)c(-c2ccccc2)n(CC(=O)N2CCN(c3ccccn3)CC2)c1C` the same measures were 99% (inactive), -0.8 and 104%.
For `Cc1ccc(OCCn2cc(C(=O)c3ccccc3)c3ccccc32)cc1` the same measures were 100% (inactive), -0.4 and 96%.
Regarding `Cc1ccc(C)c(NC(=O)C(c2ccccc2)N2CCCCC2C(N)=O)c1` (configuration not stated), the % elongation was 97% (inactive) and the z-score stood at -0.5. Further, the % elongation under setting [1] was 103%.
For `C#CCN1CCS(=O)(=O)CC1`, in that order: 100% (inactive), -0.3 and 103%.
Turning to `O=C(C1CCN(S(=O)(=O)c2ccc3[nH]c4c(c3c2)CCCCC4)CC1)N1CCCC1`, the % elongation is 100% (inactive) and the z-score is -1. Also, the % elongation under setting [1] is 97%.
For `CN1CCc2c(c(S)[nH]c(=S)c2C#N)C1` the same measures were -17% (active), -18.2 and 48%.
For `CC(C)/C=N/NC(=O)c1ccccc1`, in that order: 103% (inactive), 0.3 and 103%.
For `COC(=O)c1c(NC(=O)CCCOc2ccccc2)sc2c1CCC(C)C2` (configuration not stated) the same measures were 105% (inactive), 0.2 and 112%.
As for `Cc1cc(C)c(C(=O)COC(=O)c2ccc(N(C)C)cc2)c(C)c1`, the % elongation was 104% (inactive) and the z-score is -0.3. In addition, the % elongation under setting [1] was 97%.
For `CCOC(=O)c1cnc2c(C)c(C)ccc2c1NCCCN(C)C`, in that order: 69% (active), -5 and 53%.
For `CC1CC(C)CN(C(=O)C(C)Sc2nnnn2-c2ccc(Cl)cc2)C1` (configuration not stated), in that order: 98% (inactive), -0.5 and 99%.
